Bioassay records deposited in PubChem BioAssay by National Center for Advancing Translational Sciences (NCATS).
SW480 rerep: inducers of DNA re-replication in SW480 colon cancer cells. Potency, µM (doses to about 46.1 µM), without a hit: at the highest dose re-replication activation, most hits filed as activators. SW480 DNA re-replication, Hoechst DNA content imaging, 48 h. 1.8% of 340,000 active; also: potency is read from the fitted curve at half-maximal effect; % of control where 0% means no effect; nearly all actives have a fitted effect of over 55% in size
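Hoechst fluorescence of nuclei (405 nm excitation, 500-530 nm emission) measured by plate-scanning imager after 48 hr compound exposure at 37 C; re-replication scored as increased number of nuclei with elevated intensity.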
MCF10A rereplic: inducers of DNA re-replication in MCF 10A breast cells | MCF 10A DNA re-replication, Hoechst nuclear intensity, 48 h | Potency, µM (highest dose often 46.1 µM), without a hit: top-dose activity, positive = re-replication, hits mostly activators | 2.9% of 350,000 active | AID 624296; also: potency is read from the fitted curve at half-maximal effect; % of control where 0% means no effect; nearly all actives have a fitted effect of over 50% in size
KB-V1 MDR tox: KB-V1 MDR subline cytotoxicity. KB-V1 MDR cells viability, CellTiter-Glo, 72 h. Potency, µM (top dose mostly 46.1 µM), most hits filed as cytotoxic. 3.4% of 400,000 active; also: potency is read from the fitted curve at half-maximal effect; % is scaled to controls: 0 for no effect and ±100 for the full control effect; nearly all actives have a fitted effect of over 60% in size
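KB-V1, DMEM (no phenol red) + 10% FBS; cpd pin-transferred, titration series; 72 h, 37 degrees C; CellTiter-Glo, luminescence. Data normalized, curve-fit.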
KB-3-1 tox: kills parental KB-3-1 adenocarcinoma cells | KB-3-1 viability, CellTiter-Glo ATP luminescence, 72 h | 1.4% of 400,000 active | AID 1347075 | Potency, µM (top dose mostly 46.1 µM), hits mostly cytotoxic; also: potency is read from the fitted curve at half-maximal effect; % is scaled to controls: 0 for no effect and ±100 for the full control effect; nearly all actives have a fitted effect of over 60% in size
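KB-3-1 cells, DMEM (no phenol red) + 10% FBS; compound by pin transfer, 72 h, 37 °C. Readout: CellTiter-Glo luminescence after 10 min. Data normalized, curve-fitted.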
KCNH2 3.1 block: KCNH2 3.1 (human) potassium channel inhibition | U2OS KCNH2 3.1, thallium flux FluxOr; active compounds read low | activity change, % (tested at about 1.8 µM) | 0.95% of 340,000 active | AID 720553;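 active = maximum activity change below -70%; inconclusive = maximum activity change from -70% to -50%; inactive = maximum activity change above -50%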;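 also: thallium influx rate constant from kinetic fluorescence after stimulation buffer; % is scaled to controls: 0 for no effect and ±100 for the full control effect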
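Virally transduced U2OS (3.1 isoform, 4 h infection in dark at RT) → overnight 37 C → FluxOr + Red40 in HBSS/HEPES, 45 min → stimulation buffer, 2 min kinetic read → rate constant vs DMSO controls.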
KCNH2 WT inh: inhibitors of human wildtype KCNH2 potassium channel | Q12809 | activity change, % at 1.84 µM | 0.37% of 340,000 active | U2OS, BacMam KCNH2, thallium flux FluxOr; active compounds read low;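 active = maximum activity change below -70%; inconclusive = maximum activity change between -70% and -50%; inactive = maximum activity change above -50%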; also: % is scaled to controls: 0 for no effect and ±100 for the full control effect
Target sequence (Q12809 whole entry, looked up): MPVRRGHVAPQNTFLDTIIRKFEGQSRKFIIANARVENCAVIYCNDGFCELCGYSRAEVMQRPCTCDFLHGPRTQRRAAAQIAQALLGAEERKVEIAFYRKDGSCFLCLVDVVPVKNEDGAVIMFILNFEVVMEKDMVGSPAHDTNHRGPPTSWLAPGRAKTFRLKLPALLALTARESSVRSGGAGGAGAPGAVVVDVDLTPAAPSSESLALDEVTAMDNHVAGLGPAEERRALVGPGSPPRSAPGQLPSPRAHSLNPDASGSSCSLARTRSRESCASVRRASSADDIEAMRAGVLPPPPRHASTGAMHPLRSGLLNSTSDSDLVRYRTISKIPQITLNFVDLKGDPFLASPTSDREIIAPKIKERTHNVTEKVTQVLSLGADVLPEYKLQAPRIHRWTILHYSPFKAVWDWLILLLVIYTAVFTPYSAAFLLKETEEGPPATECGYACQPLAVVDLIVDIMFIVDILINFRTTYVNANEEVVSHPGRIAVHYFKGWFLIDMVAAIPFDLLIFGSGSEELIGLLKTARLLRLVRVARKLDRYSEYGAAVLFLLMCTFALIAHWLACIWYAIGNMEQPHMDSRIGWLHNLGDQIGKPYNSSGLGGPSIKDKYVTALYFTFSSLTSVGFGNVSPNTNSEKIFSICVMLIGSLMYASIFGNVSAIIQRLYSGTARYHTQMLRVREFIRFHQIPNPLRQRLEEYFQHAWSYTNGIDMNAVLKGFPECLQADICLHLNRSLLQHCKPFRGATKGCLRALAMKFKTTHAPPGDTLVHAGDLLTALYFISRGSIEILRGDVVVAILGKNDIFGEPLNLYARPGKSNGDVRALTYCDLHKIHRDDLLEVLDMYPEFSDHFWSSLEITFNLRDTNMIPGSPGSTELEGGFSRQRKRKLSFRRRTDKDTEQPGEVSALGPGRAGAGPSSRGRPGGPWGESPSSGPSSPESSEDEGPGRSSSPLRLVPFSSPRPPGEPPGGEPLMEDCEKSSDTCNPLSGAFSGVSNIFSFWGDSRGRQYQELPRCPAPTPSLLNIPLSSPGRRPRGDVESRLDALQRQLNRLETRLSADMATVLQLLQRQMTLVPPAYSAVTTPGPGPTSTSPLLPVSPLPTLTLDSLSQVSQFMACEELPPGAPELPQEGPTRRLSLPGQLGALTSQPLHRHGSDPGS
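U2OS cells transduced with wild-type KCNH2 virus are loaded with FluxOr dye for 45 min, and thallium flux is measured in kinetic reads before and after stimulation buffer. Rate constants are normalized to DMSO controls.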
An asterisk follows results filed as active; i = inactive; u = inconclusive; x = no result given. The list is not random: actives were taken first. Their share in the collection is about 7.6%. Unless noted, calls follow the shape of the dose curve; as a rule, active = well fitted curve in the direction sought with a large enough effect; inconclusive = small, poorly fitted or top-dose-only effect, or another doubt; inactive = no such curve, though single readings can be large; an effect the other way counts as inactive or inconclusive.

SMILES | SW480 rerep | MCF10A rereplic | KB-V1 MDR tox | KB-3-1 tox | KCNH2 3.1 block | KCNH2 WT inh
Cc1cc2c(cc1C)CSC(c1ccccc1O)SC2 | u | u | 18µM* | u | -18 | -27
Cc1nn(CC(=O)Nc2ccc(Cl)c(S(=O)(=O)N(C)C)c2)c(C)c1[N+](=O)[O-] | 2% | u | 21µM* | i | 0 | 4
C[C@@H]1COC(=O)CCC/C=C\C[C@@H](CC(=O)N(CCO)Cc2ccccc2)C(=O)N1 | -36% | 11% | i | i | x | -3
Cc1cc(N/N=C/c2ccc3c(c2)OCO3)nc2ccccc12 | u | 16µM* | i | i | -3 | 0
COc1ccccc1Cc1c(-c2ccco2)nc2c3ccccc3ccn12 | x | x | u | i | x | x
Cc1ccc2nc(CS)[nH]c2c1 | x | x | i | i | x | x
Cc1ccc(Cl)cc1NC(=O)C1CCCN1S(=O)(=O)c1ccc(-c2ccc(=O)[nH]n2)s1 (stereo unspecified) | 4µM* | u | i | u | 14 | -1
COc1ccc(NC(=O)N(C)[C@H]2C[C@H]3c4[nH]c5ccccc5c4CCN3C[C@H]2[C@H](C)O)cc1 | x | x | i | i | 0 | -2
O=C(Cc1ccc(Cl)cc1)Nc1cccc(S(=O)(=O)N2CCCCC2)c1 | -7% | u | i | u | -16 | -3
COc1ccc(CNC(=O)CN(C)Cc2ccc(SC)cc2)cc1 | -4% | -2% | i | i | -78* | -9
Cc1cccc(-c2nnc(NC(=O)c3ccc(Cl)cc3)o2)c1 | u | 15µM* | 13µM* | u | 4 | 38
CCOC(=O)c1c(-c2ccccc2)oc2ccc(O)c(CN3CCN(C)CC3)c12 | 15% | 23µM* | 21µM* | u | 0 | 2
CCOc1ccccc1NC(=O)CSc1nc2ccccc2nc1N1CCCC1 | u | 15µM* | i | i | 4 | 0
C#CCN1C(C)=C(C(=O)OC)C(c2cccc([N+](=O)[O-])c2)C(C(=O)OCC)=C1C (stereo unspecified) | 3% | 3% | 12µM* | i | -6 | -16
COc1ccc(C(=O)c2sc(Nc3ccccc3)nc2C)cc1 | -1% | u | i | i | 6 | -4
CCOc1ccccc1NC(=O)CSc1nccn1-c1cccc(C)c1 | x | x | u | i | x | x
Cc1cc(C)cc(C(=O)N2CCN(Cc3ccc4c(c3)OCO4)CC2)c1 | u | 1% | i | i | -7 | 1
COCCn1c(SCc2nc(N)nc(Nc3ccccc3C)n2)nc2ccccc2c1=O | 2% | 23% | 8.2µM* | i | 5 | -8
Cc1ccsc1/C=N/NC(=O)Cc1cccn1C | u | -5% | i | i | 8 | 3
Cc1ccc(C)c(NS(=O)(=O)c2csc(C(N)=O)c2)c1 | 3% | -6% | i | i | 9 | -6
Cc1ccc(-c2cc(-c3ccc(Cl)cc3)c(C#N)c(N)n2)o1 | 2.6µM* | 2.9µM* | i | i | 4 | 6
COc1cc(C(=O)c2cc3c(cc2C)OCO3)cc(OC)c1OC | x | x | 0.41µM* | 0.16µM* | x | x
COc1ccccc1NC(=O)CCCCCN1C(=O)c2cccc([N+](=O)[O-])c2C1=O | -23% | 0.92µM* | i | i | 5 | -2
CN(c1ccccc1)S(=O)(=O)c1cccc(C(=O)Nc2nccs2)c1 | -10% | 21% | u | i | 1 | -18
